Consider 86 molecules from the supplement of paper PMC9948646.

This experiment deals with gramicidin D channels in DC22:1PC lipid vesicles (bilayer-modifying potency). The experiment can be described thus: initial Tl+ fluorescence quench rate relative to no-drug control (NormRate, gramicidin monomer-dimer shift) (ratio (fold of control)); higher = stronger bilayer-modifying effect (equilibrium shifted toward conducting dimers), active = 1.5 or more. As to conditions: 10 µM; lipid concentration 50 µM; temperature: 25 °C. The protocol: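 Stopped-flow fluorescence quench assay: ANTS-loaded DC22:1PC large unilamellar vesicles doped with gramicidin D (1:2000), 50 µM lipid, equilibrated 10 min with 10 µM drug (0.1% DMSO), mixed with Tl+ quench buffer at 25°C. Initial quench rate (Tl+ influx) was fitted with a modified stretched exponential and normalised to the no-drug control rate (NormRate); duplicates from two independent LUV preparations (triplicates for 7 drugs).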

With `NCC(=O)N1CCn2c(nc(-c3ccccc3)c2Nc2ccc3c(c2)OCO3)C1`, the “initial Tl+ fluorescence quench rate” value was 1.36 (inactive). The figure for `COc1ccc(-c2cncc3ccc(C(=O)NCCCn4ccnc4)nc23)cc1` is 1.03 (inactive); for `O=C(Nc1nnc(-c2ccc(Cl)s2)o1)c1ccc(Cl)s1` it is 1.27 (inactive). On to `COc1ccc(C2=NN(C3CCCCCC3)C(=O)[C@@H]3CC=CC[C@H]23)cc1OCCCCOc1ccc(-c2nn[nH]n2)cc1`, for which the “initial Tl+ fluorescence quench rate” value was 8.03 (active). With `CN1CCN(S(=O)(=O)c2ccc(-c3ccc4c(Nc5ccc6nn[nH]c6c5)ccnc4c3)cc2)CC1` the figure was 1.28 (inactive). With `CC(=O)N(CCN(C(=O)c1ccc(F)cc1)c1ccccc1)c1ccccc1` the figure was 1.14 (inactive); with `c1cc(C2=NCCN2)cc(-c2cc(-c3ccc(C4=NCCN4)cc3)no2)c1`, 1.17 (inactive); with `O=C(N[C@H](Cc1ccccc1)C(=O)Nc1ccccc1N1CCOCC1)c1cccs1`, 1.21 (inactive). The figure for `CC[C@@H]([C@H](C)O)n1ncn(-c2ccc(N3CCN(c4ccc(OC[C@@H]5CO[C@@](Cn6cncn6)(c6ccc(F)cc6F)C5)cc4)CC3)cc2)c1=O` is 7.69 (active); for `COc1ccc(O[C@H](C)C(=O)Nc2ccc(Cl)cc2C)cc1` it is 1.05 (inactive). With `COc1ccc(-c2nn(C(C)C)c3ncnc(N)c23)cc1OC`, the “initial Tl+ fluorescence quench rate” value was 1.01 (inactive). The figure for `CC[C@H](NC(=O)c1ccccc1NC(=O)c1ccc(C)cc1)C(=O)OC` is 1.32 (inactive). The figure for `CCN(CC)C(=O)N1CCN(C)CC1` is 1.1 (inactive); for `NC(=O)c1cc(-c2ccsc2)ccc1OCCOc1ccccc1` it is 1.14 (inactive). `CO[C@H]1/C=C/O[C@@]2(C)Oc3c(C)c(O)c4c(O)c(/c(=C/NN5CCN(C)CC5)c(O)c4c3C2=O)=N\C(=O)/C(C)=C\C=C/[C@H](C)[C@H](O)[C@@H](C)[C@@H](O)[C@@H](C)[C@H](OC(C)=O)[C@@H]1C`: the “initial Tl+ fluorescence quench rate” value is 1.34 (inactive).

On to `Cn1ncc2c(N3CCOCC3)nc(NCCc3c[nH]c4ccccc34)nc21`, for which the “initial Tl+ fluorescence quench rate” value is 3.03 (active). As to `CC(C)(C)c1ccc(N[C@@H]2CCCC[C@H]2NC(=O)c2ccco2)cc1`, the “initial Tl+ fluorescence quench rate” value is 1.36 (inactive).

Turning to `COc1ccc(C2=NCCN2)cc1-c1cn(-c2cccc(C3=NCCN3)c2)nn1`, the “initial Tl+ fluorescence quench rate” value is 1.2 (inactive). With `Clc1cccc(CO[C@H]2CCc3ccccc3[C@@H]2n2ccnn2)c1` the figure was 1.37 (inactive); with `COc1cccc(OC)c1C(=O)Nc1ccc(Cl)c(-c2nc3ccccc3s2)c1`, 3.12 (active); with `CCN(CC)S(=O)(=O)c1ccc(C(=O)Nc2cc(C)nn2-c2nc(C)c(C)c(=O)[nH]2)cc1`, 1.57 (active). The figure for `CCOc1ccc(-c2nc(CNCCc3ccc(F)cc3)cs2)cc1` is 1.44 (inactive); for `COc1cc(-c2cc(-c3ccc(S(C)(=O)=O)cc3)cnc2N)ccc1O` it is 1.09 (inactive); for `COc1cccc(CC(=O)N2CCC(n3c(C)nc4ccc(F)cc43)CC2)c1` it is 1.15 (inactive). With `COc1ccc(N(CCc2cccc(C)n2)C(=O)C2CCCCC2)cc1` the figure was 1.41 (inactive); with `COc1cc(C2=NCCN2)cc2cc(-c3ccc(C4=NCCN4)cc3)oc12`, 1.1 (inactive). With `FC(F)(F)c1nnc2ccc(Cl)nn12`, the “initial Tl+ fluorescence quench rate” value is 1.02 (inactive). The figure for `COC(=O)c1ccc(F)cc1NS(=O)(=O)c1cccc(-c2cnn(Cc3ccccc3)c2)c1` is 1.25 (inactive); for `CCc1nc2ccccc2n1C[C@H](O)COc1cc(C)ccc1Cl` it is 2.91 (active); for `O=C(NCc1ccco1)N1CCN(Cc2ccc(Cl)s2)CC1` it is 1.03 (inactive). In the case of `CCOC(=O)c1noc(N)c1-c1ccccc1`, the “initial Tl+ fluorescence quench rate” value was 1.03 (inactive). With `O=C1N(Cc2cc3ccccc3s2)C[C@H]2CN(Cc3ccccc3)CCN12` the figure was 2.35 (active); with `CCCS(=O)(=O)N1CCC(CO)(Cc2ccccc2C(F)(F)F)CC1`, 1.62 (active); with `COc1cc(OC)cc(C(=O)NC[C@@H]2Cc3cc(Cl)cc(-c4ccncc4)c3O2)c1`, 2.47 (active). With `CCN(CC)S(=O)(=O)c1ccc(Cl)c(C(=O)Nc2ccc3nc(C)sc3c2)c1` the figure was 2.06 (active); with `Cc1nn2c(O)c3c(nc2c1-c1ccc(F)cc1)CCCC3`, 1.07 (inactive). Consider `COc1ccc(N(CCc2cccc(C)n2)C(C)=O)cc1`, for which the “initial Tl+ fluorescence quench rate” value was 1.04 (inactive).

For `CC(C)(C)OC(=O)N1CCN(c2cc(-c3ccc(Oc4ccccc4)cc3)n[nH]2)CC1`, the “initial Tl+ fluorescence quench rate” value is 3.47 (active).

Take `CC(C)(C)c1cnc(NC(=O)c2ccccc2O)s1`: the “initial Tl+ fluorescence quench rate” value is 2.31 (active). The figure for `CN1CCC[C@H]1CCO[C@](C)(c1ccccc1)c1ccc(Cl)cc1` is 2.33 (active). `COc1ccc(OC)c(NCc2ccc3nc(N)nc(N)c3c2Cl)c1`: the “initial Tl+ fluorescence quench rate” value is 1.54 (active). The figure for `Nc1ncnc2[nH]nc(Cc3cccc4ccccc34)c12` is 1.15 (inactive); for `Cc1ccccc1C(=O)N1N=C(Nc2ccccc2)SC1(C)C` it is 2.12 (active).

With `Cc1cc(C)n2nc(C(=O)Nc3cc(C(F)(F)F)ccc3N3CCOCC3)nc2n1`, the “initial Tl+ fluorescence quench rate” value is 1.17 (inactive).

Consider `O=C(NCc1nnc2n1CCCCC2)c1ccc(-c2ccc(F)cc2)o1`, for which the “initial Tl+ fluorescence quench rate” value was 1.08 (inactive).

`CC[P](CC)(CC)=[Au][S][C@H]1O[C@@H](COC(C)=O)[C@H](OC(C)=O)[C@@H](OC(C)=O)[C@@H]1OC(C)=O`: the “initial Tl+ fluorescence quench rate” value is 1.07 (inactive). For the molecule `CO[C@@H](C(=O)N1Cc2[nH]nc(NC(=O)c3ccc(N4CCN(C)CC4)cc3)c2C1)c1ccccc1`, the “initial Tl+ fluorescence quench rate” value was 1.2 (inactive). The figure for `N#Cc1ccc(-c2cnc(N)c(-c3ccc(C(N)=O)cc3)n2)cc1` is 1.28 (inactive); for `CCOC(=O)NC(=O)c1ccsc1NC(=O)c1nc2ccccc2s1` it is 3.21 (active); for `CCn1cnc2c(Nc3cc(F)cc(F)c3)nc(C#N)nc21` it is 1.21 (inactive).

As for `Cc1ccc2nc(Cl)c(CNCc3cccs3)cc2c1`, the “initial Tl+ fluorescence quench rate” value is 1.03 (inactive). With `C[C@H](C(=O)Nc1ccc2oc(-c3ccncc3)nc2c1)c1ccccc1` the figure was 1.09 (inactive). The figure for `C[C@@H](C(=O)N1CCCC1)N1CCN(S(=O)(=O)c2ccc(C(C)(C)C)cc2)CC1` is 1.15 (inactive); for `COc1ccc(-c2cnc3ccc(N4CCCC4)nn23)cc1OC` it is 2.31 (active).

For the molecule `CN1CCN(S(=O)(=O)c2ccc(-c3ccc4c(Nc5ncc(Cl)cn5)ccnc4c3)cc2)CC1`, the “initial Tl+ fluorescence quench rate” value is 2.76 (active). With `COc1cc(CN2CCC3(C=Cc4ccccc43)CC2)cc2c1OCO2` the figure was 2.43 (active); with `Cc1cc(C)n(-c2ccc(NC(=O)C3CCN(Cc4cnc(C)s4)CC3)cc2)n1`, 1.01 (inactive); with `COC(=O)Nc1nc2cc(C(=O)c3ccccc3)ccc2[nH]1`, 1.04 (inactive). The figure for `Clc1ccc(CCNc2cc(-c3ccccc3)nc3ncnn23)cc1` is 1.3 (inactive); for `Cc1cc(Nc2ccc(C(F)(F)F)cc2)n2ccnc2n1` it is 1.05 (inactive); for `Cc1ccc2nc(C)c(-c3ccn(Cc4ccccc4)n3)n2c1` it is 1.28 (inactive).

On to `CC(=O)N1CCc2cc3nc(C)cc(C)c3cc21`, for which the “initial Tl+ fluorescence quench rate” value was 1.09 (inactive). With `CCOc1ccc2cc(-c3nn(CC4CCN(C)CC4)c4ncnc(N)c34)ccc2c1` the figure was 1.16 (inactive); with `O=C(Nc1cccnc1)c1c(O)c2cccc3c2n(c1=O)CC3`, 1.07 (inactive); with `CCOc1ccc(-c2nc(NC(=O)CS(=O)(=O)c3ccccc3)sc2C)cc1`, 3.58 (active). As to `CC[C@H](C)NC(=O)c1ccc(NC(=O)C2(c3ccccc3)CCCC2)cc1`, the “initial Tl+ fluorescence quench rate” value was 1.75 (active).

As to `C[C@]1(O)C[C@@H](c2nc(-c3ccc4ccc(-c5ccccc5)nc4c3)c3c(N)nccn32)C1`, the “initial Tl+ fluorescence quench rate” value was 1.59 (active). With `CNC(=O)[C@@H]1Cc2c([nH]c3cc(Cl)ccc23)C2(CCN(CCc3ccccc3)CC2)N1` the figure was 2.52 (active). With `COC(=O)c1cccc2oc(-c3cccc(OC)c3NC(=O)c3cc(-c4ccccc4)on3)nc12` the figure was 1.76 (active); with `COc1cccc2c(C)nc(N=C(N)N)nc12`, 1.08 (inactive).

`c1ccc(Oc2ccc(-c3cc(N4CCNCC4)[nH]n3)cc2)cc1`: the “initial Tl+ fluorescence quench rate” value was 1.44 (inactive).

With `COc1cccc(OCC(=O)c2ccc(Br)cc2)c1`, the “initial Tl+ fluorescence quench rate” value was 1.06 (inactive).

As to `CCc1ccccc1-n1c(C)cn2c3c(=O)n([C@@H](C(=O)OC)C(C)C)c(=O)n(C)c3nc12`, the “initial Tl+ fluorescence quench rate” value is 1.2 (inactive). The figure for `CC(C)(C)[C@H]1CC[C@H](CC2=C(O)C(=O)c3ccccc3C2=O)CC1` is 1.31 (inactive). With `Nc1ncnc2c1c(Cc1cccc3ccccc13)nn2CC1CCNCC1` the figure was 1.15 (inactive); with `CNC(=O)c1nn(C)c2c1C(C)(C)Cc1cnc(Nc3ccc(N4CCN(C)CC4)cc3)nc1-2`, 1.04 (inactive). With `COc1ccc(CCN2CCC(NCc3cccc(N(C)C)c3)CC2)cc1` the figure was 1.07 (inactive). Turning to `COc1ccc2nccc(NC(=O)C3CCN(CCc4ccc(Cl)cc4)CC3)c2n1`, the “initial Tl+ fluorescence quench rate” value was 1.09 (inactive). With `Cc1cccnc1NC(=O)c1cccc(OCc2c(C)noc2C)c1` the figure was 1.07 (inactive); with `CCCCN(CCCC)c1c(C#N)cc(S(=O)(=O)Nc2ccccc2)cc1C#N`, 1.1 (inactive). With `CCc1cc(=O)n(C)c(S[C@H](C)C(=O)Nc2ccc(F)cc2)n1` the figure was 1.15 (inactive). With `NS(=O)(=O)c1cccc(-c2ccc3ncc(N4CCOCC4)nc3c2)c1` the figure was 1.41 (inactive); with `Cc1nc(-c2cccc(NCc3ccccc3)c2)[nH]c1C`, 1.24 (inactive); with `N[C@H](CC(=O)c1ccc(Cl)cc1Cl)C(Cl)(Cl)Cl`, 1.12 (inactive). For `Cc1ccc(Oc2ccc(NC(=O)CNc3ccccc3N3CCCC3=O)cc2)cc1`, the “initial Tl+ fluorescence quench rate” value was 4.66 (active). The figure for `O=C1Nc2ccc(Br)cc2[C@]12NCCc1c2[nH]c2ccccc12` is 3.74 (active).
